Test results reported in PubChem BioAssay (Tox21).
Inconclusive results are not listed. A number with no mark means an inactive call. Activity calls are given as the source filed them. The call rests on the fitted dose curve.
On the % scale 0 is the no-effect control and ±100 the full control effect; potency means the concentration at half of the fitted maximal effect.

Experiment: p53 small molecule agonists, cell-based qHTS assay: qHTS cell viability counter screen (AID 1963581); further: nearly all actives have a fitted effect of over 45% in size
Conditions: p53RE-bla HCT-116 viability, ATP luminescence, 16 h; series mostly up to 66 µM; activity change, negative = cytotoxicity: at the top concentration
Source text: National Center for Advancing Translational Sciences [NCATS]
Division of Preclinical Innovation [DPI]
U.S. Environmental Protection Agency [EPA]
National Institutes of Environmental Health Sciences [NIEHS]
National Toxicology Program [NTP]
U.S. Food and Drug Administration [FDA]
p53, a tumor suppressor protein, is activated following cellular insult, including DNA damage and other cellular stresses. The activation of p53 regulates cell fate by inducing DNA repair, cell cycle arrest, apoptosis, or cellular senescence. The activation of p53, therefore, is a good indicator of DNA damage and other cellular stresses. The CellSensor p53RE-bla HCT-116 cell line (Invitrogen) contains a stably integrated beta-lactamase reporter gene under control of the p53 response elements. The activation of the reporter gene under culture conditions can be detected by fluorescence intensity. This cell line was used to screen the Tox21 compound library in a 1536-well plate format and to identify agonists that activate the p53 signaling pathway. The cytotoxicity of the Tox21 compound library against the p53 RE-bla HCT-116 cell line was tested in parallel by measuring the intra cellular ATP content in the same wells.
Tox21 Assay Protocol Summary:
The p53RE-bla cells were dispensed at 4,000 cells/5 ul/well in 1536-well black wall/clear bottom plates using a Multidrop dispenser. After the assay plates were incubated at a 37 C/5% CO2 incubator for 5 hours, 23 nL of compounds dissolved in DMSO, positive controls or DMSO only was transferred to the assay plate by a pin tool. The plates were incubated at 37 C for 16 hours. After 1 uL of LiveBLAzerTM B/G FRET substrate was added using a Flying Reagent Dispenser, the plates were incubated at room temperature for 2 hours, and fluorescence intensity was measured by an Envision plate reader. For cell viability readout that measures cytotoxicity, 4 ul/well of CellTiter-Glo reagent was added into the assay plates using a Flying Reagent Dispenser. After 30 min incubation at room temperature, the luminescence intensity in the plates was measured using a ViewLux plate reader.
For `CCN(CC)CCNc1ccc(CNC=O)c2sc3ccc(OC)cc3c(=O)c12`, the “activity change, negative = cytotoxicity” value was -3.53%. In the case of `CCN1CCCC1CNC(=O)c1cc(S(=O)(=O)CC)c(N)cc1OC` (stereo not given), the “activity change, negative = cytotoxicity” value is reported as 30.5% [at 30.3 µM]. In the case of `CCOC(=O)c1ccc(NC(=O)CN2CCCCC2)cc1`, the “activity change, negative = cytotoxicity” value is reported as 4.43% [at 30.3 µM]. For `NNc1nc(-c2ccc([N+](=O)[O-])cc2)cs1`, the “activity change, negative = cytotoxicity” value was -3.01%. For `OC(CCN1CCCC1)(c1ccccc1)C1CCCCC1` (stereo not given), the “activity change, negative = cytotoxicity” value was -15.1% [at 30.3 µM]. With `CCCN(CCC)CCc1cccc2c1CC(=O)N2` the “activity change, negative = cytotoxicity” value was -7.55% [at 30.3 µM]. In the case of `CCCCOC(=O)C(C)Oc1ccc(Oc2ccc(C(F)(F)F)cn2)cc1` (stereo not given), the “activity change, negative = cytotoxicity” value is reported as -7.22%. In the case of `CC(C)=CCC/C(C)=C/CC/C(C)=C/C(=O)OCC(=O)[C@@]1(O)CC[C@H]2[C@@H]3CCC4=CC(=O)C=C[C@]4(C)[C@H]3[C@@H](O)C[C@@]21C`, the “activity change, negative = cytotoxicity” value is reported as 13.8% [at 30.3 µM]. In the case of `CC(CC(C#N)(c1ccccc1)C(C)C)N(C)C` (stereo not given), the “activity change, negative = cytotoxicity” value is reported as 13.1% [at 30.3 µM]. In the case of `CCn1cc(C(=O)O)c(=O)c2cc(F)c(N3CCNCC3)nc21`, the “activity change, negative = cytotoxicity” value is reported as -0.578% [at 30.3 µM]. In the case of `CC(C)(C)NCCNC(C)(C)C`, the “activity change, negative = cytotoxicity” value is reported as 1.35%. `O=S(O)(O)=S` showed an activity change, negative = cytotoxicity of -0.464% [at 5.99 µM]. In the case of `C[Si]1(C)O[Si](C)(C)O[Si](C)(C)O1`, the “activity change, negative = cytotoxicity” value is reported as 8.67%. With `C=C1CC[C@H]2O[C@]2(C)CC[C@@H]2[C@@H]1CC2(C)C` the “activity change, negative = cytotoxicity” value was -0.309%. With `O=C(O)c1cccc(-c2noc(-c3ccccc3F)n2)c1` the Potency was 15.8 µM (active). In the case of `CC(Cl)C(Cl)Cl` (stereo not given), the “activity change, negative = cytotoxicity” value is reported as -23.6%. With `CCCC(=O)C(CC)Sc1ccoc1C` (stereo not given) the “activity change, negative = cytotoxicity” value was -8.51%. In the case of `O=C1OC(O)C(C(Cl)Cl)=C1Cl` (stereo not given), the “activity change, negative = cytotoxicity” value is reported as -13.6%. For `Nc1ccc(S(=O)(=O)Nc2ccccn2)cc1`, the “activity change, negative = cytotoxicity” value was -0.0848% [at 30.3 µM]. In the case of `CC(C)C1OCCN1CCOC(=O)NCCCCCCNC(=O)OCCN1CCOC1C(C)C` (stereo not given), the “activity change, negative = cytotoxicity” value is reported as -3.37%. With `CC1OCCC1=O` (stereo not given) the “activity change, negative = cytotoxicity” value was 21%. In the case of `FC(F)(F)C(F)(F)C(F)(F)C(F)(F)C(F)(F)C(F)(F)C(F)(F)C(F)(F)Br`, the “activity change, negative = cytotoxicity” value is reported as -1.62% [at 30.3 µM]. In the case of `CC(C)(C)C(=O)NCCCC(=O)O`, the “activity change, negative = cytotoxicity” value is reported as -26.3% [at 30.3 µM]. For `OCCN1CN(CCO)CN(CCO)C1`, the “activity change, negative = cytotoxicity” value was -5.84%. In the case of `CC(C)(C#N)Nc1nc(Cl)nc(NC2CC2)n1`, the “activity change, negative = cytotoxicity” value is reported as -0.482%. With `CC(=O)Nc1ccc(S(N)(=O)=O)cc1` the “activity change, negative = cytotoxicity” value was 13.2%. With `CN1CC(=O)NC1=N` the “activity change, negative = cytotoxicity” value was 0.205% [at 30.3 µM]. For `CCOC(=O)CC(C)O` (stereo not given), the “activity change, negative = cytotoxicity” value was 10.4%. With `Nc1c2c(nc3c1CCC3)CCCC2` the “activity change, negative = cytotoxicity” value was -3.86% [at 30.3 µM]. With `CC(C)=NNC(N)=S` the “activity change, negative = cytotoxicity” value was -9.88%. For `C=CCc1ccccc1OCC(O)CNC(C)C` (stereo not given), the “activity change, negative = cytotoxicity” value was 1.79% [at 30.3 µM]. In the case of `CCOc1cc([N+](=O)[O-])c(OCC)cc1N1CCOCC1`, the “activity change, negative = cytotoxicity” value is reported as 4.61%. In the case of `CC(=O)Nc1cccc(C)c1`, the “activity change, negative = cytotoxicity” value is reported as 3.81%. For `Nc1ccc(S(=O)(=O)NCc2ccccc2)cc1`, the “activity change, negative = cytotoxicity” value was 2.83% [at 30.3 µM]. For `CCCC(=O)OC(=O)CCC`, the “activity change, negative = cytotoxicity” value was 3.08%. For `CC(=O)C1C(=O)C=C(C)OC1=O` (stereo not given), the “activity change, negative = cytotoxicity” value was 1.2%. In the case of `c1ccc(CC2=NCCN2)cc1`, the “activity change, negative = cytotoxicity” value is reported as -6.02% [at 30.3 µM]. In the case of `O=C(C(Cl)Cl)N1CCOC12CCCCC2`, the “activity change, negative = cytotoxicity” value is reported as 7.89%. With `CCCOc1ccc(C(=O)OCCN(CC)CC)cc1N` the “activity change, negative = cytotoxicity” value was -10.4% [at 30.3 µM]. In the case of `CN1C(=O)CC(c2ccccc2)C1=O` (stereo not given), the “activity change, negative = cytotoxicity” value is reported as 9.51% [at 30.3 µM].
